Test results from PubChem BioAssay.
Calls of active or inactive are those of the source.

Assays:
Albumin (Bos taurus) = Albumin (Bos taurus) (UniProt P02769); assay: bovine serum albumin binders on microarray, profiling panel, artefact control for SMM control protein annotation, biochemical, small-molecule microarray, Alexa647 label, 635/667 nm fluorescence (AID 1118); conditions: BSA-A647 binding, fluorescence 635 nm, higher = more signal;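 further: score merges 667 nm emission intensity and signal-to-noise per printed compound spot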
[1] = small-molecule microarray binders of probe aXIP, primary screen, biochemical, NeuroSMM set, 635/667 nm fluorescence (AID 1119); conditions: higher = more signal, called active from +8 up or from −8 down;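 further: probe is the protein aXip251-270 applied at 1 µg/mL to compound-printed slides; binding of probe to printed compounds measured as 667 nm fluorescence plus signal to noise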
[2] = small-molecule binders of probe aNOTCH3, primary screen, biochemical, small-molecule microarray, 635/667 nm fluorescence (AID 1120); conditions: higher = more signal;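 further: probe is a biotin-tagged antibody raised against NOTCH3 rather than NOTCH3 protein; score merges spot fluorescence near 667 nm with spot signal to noise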
[3] = small-molecule binders of probe aNOTCH2, primary screen, biochemical, small-molecule microarray, 635/667 nm fluorescence (AID 1121); conditions: higher = more signal;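 further: score merges feature fluorescence read at 667 nm with its signal to noise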
[4] = target: Carbonic anhydrase 2 (Homo sapiens) (UniProt P00918); assay: CAII small-molecule binders, profiling panel, biochemical, small-molecule microarray, Alexa647-labelled CAII (AID 1122); conditions: CAII-A647 binding fluorescence, higher = more signal
[5] = COS7 lysate on small-molecule microarray, probe aHis, 635 nm (AID 1123); conditions: COS7 cell lysate, fluorescence, higher = more signal;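 further: z-score combines 667nm fluorescence intensity with signal-to-noise per printed compound spot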
[6] = compound binding in COS7 lysate, probe aLAP1, primary screen, cell lysate, small-molecule microarray (AID 1124); conditions: probe aLAP1, fluorescence, higher = more signal;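 further: lysate comes from COS7 cells expressing LAP1 and is applied at 0.3 µg/mL; score merges spot fluorescence near 667 nm with signal-to-noise over triplicate slides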
Sam68 (KHDRBS1) = assay: Sam68 small-molecule binders, primary screen, biochemical, small-molecule microarray, 635 nm fluorescence (AID 1125); conditions: small-molecule microarray binding, higher = more signal;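 further: score merges 667 nm channel intensity with signal to noise over triplicate slides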
[7] = system: Chordin-like protein 2 (CHRDL2); assay: CHRDL2 small-molecule binders, primary screen, biochemical, small-molecule microarray, 635 nm fluorescence (AID 1126); conditions: small-molecule microarray binding, fluorescence 635 nm; higher = more signal;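 further: printed compound slides probed with Chrdl2 protein at 4 µg/mL for 1 h at 4 C; score merges 667 nm emission intensity with signal to noise over three replicate slides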
[8] = target: Concanavalin-A (Canavalia ensiformis) (UniProt P02866); assay: ConA small-molecule binders, primary screen, artefact control for SMM control protein annotation, biochemical, small-molecule microarray, Alexa647 label, 635 nm (AID 1127); conditions: ConA-A647 binding fluorescence, higher = more signal;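 further: z combines 667 nm emission intensity with signal-to-noise across three replicate slides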
Concanavalin-A (Canavalia ensiformis), sequence (P02866 whole entry, looked up): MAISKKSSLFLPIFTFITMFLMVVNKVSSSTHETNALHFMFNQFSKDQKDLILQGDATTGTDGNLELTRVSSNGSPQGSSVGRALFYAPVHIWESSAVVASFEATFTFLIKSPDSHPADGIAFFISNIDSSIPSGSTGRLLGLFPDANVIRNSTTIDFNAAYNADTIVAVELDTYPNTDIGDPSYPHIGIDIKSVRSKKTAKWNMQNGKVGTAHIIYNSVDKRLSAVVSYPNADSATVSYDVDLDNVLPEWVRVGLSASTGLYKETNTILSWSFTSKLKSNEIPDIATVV

Albumin (Bos taurus), sequence (P02769 whole entry, looked up): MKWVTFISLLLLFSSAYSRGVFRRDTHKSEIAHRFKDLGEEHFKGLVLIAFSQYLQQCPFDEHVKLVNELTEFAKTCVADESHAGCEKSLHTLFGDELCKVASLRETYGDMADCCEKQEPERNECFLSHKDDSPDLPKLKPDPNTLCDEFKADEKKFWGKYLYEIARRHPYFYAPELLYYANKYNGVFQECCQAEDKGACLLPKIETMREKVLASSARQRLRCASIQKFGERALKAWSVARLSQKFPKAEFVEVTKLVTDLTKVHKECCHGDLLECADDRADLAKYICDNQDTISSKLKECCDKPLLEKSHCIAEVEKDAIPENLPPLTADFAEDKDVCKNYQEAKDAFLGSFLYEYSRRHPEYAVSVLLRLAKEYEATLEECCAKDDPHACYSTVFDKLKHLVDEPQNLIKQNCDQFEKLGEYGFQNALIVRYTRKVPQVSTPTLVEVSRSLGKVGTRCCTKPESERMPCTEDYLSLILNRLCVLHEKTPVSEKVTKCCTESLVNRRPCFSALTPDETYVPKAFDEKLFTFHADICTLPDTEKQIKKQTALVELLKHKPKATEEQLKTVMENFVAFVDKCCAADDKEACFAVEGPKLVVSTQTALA

Compound: O=C1O[C@H](c2ccccc2)[C@H](c2ccccc2)N2[C@H]1[C@@H](C(=O)N1CCN(c3ncccn3)CC1)[C@]1(C(=O)Nc3ccccc31)[C@H]2c1ccc(OCCO)cc1
- composite z-score (Albumin (Bos taurus)): 0.204
- composite Z-score [1]: -0.317 (inactive)
- composite z-score [2]: 0.183
- composite z-score [3]: -0.0986
- composite z-score [4]: 0.301
- composite z-score [5]: 1.75
- composite z-score [6]: 0.151
- composite z-score (Sam68 (KHDRBS1)): 1.3
- composite z-score [7]: 0.602
- composite z-score [8]: 0.536

Compound: O=C1O[C@H](c2ccccc2)[C@H](c2ccccc2)N2[C@H]1[C@@H](C(=O)Nc1nc3ccccc3s1)[C@]1(C(=O)Nc3ccccc31)[C@H]2c1ccc(O)cc1
- composite z-score (Albumin (Bos taurus)): 0.164
- composite Z-score [1]: 0.0275 (inactive)
- composite z-score [2]: 0.156
- composite z-score [3]: -0.0873
- composite z-score [4]: 0.36
- composite z-score [5]: 1.66
- composite z-score [6]: 0.293
- composite z-score (Sam68 (KHDRBS1)): 1.02
- composite z-score [7]: 0.701
- composite z-score [8]: 1.07

Compound: CCCN1C(=O)[C@]2(COC(c3ccc(OCCCO)cc3)=N2)Cc2ccccc21
- composite z-score (Albumin (Bos taurus)): 0.0531
- composite Z-score [1]: 0.305 (inactive)
- composite z-score [2]: -0.0026
- composite z-score [3]: -0.0009
- composite z-score [4]: 0.64
- composite z-score [5]: 1.93
- composite z-score [6]: -0.218
- composite z-score (Sam68 (KHDRBS1)): 1.11
- composite z-score [7]: -0.125
- composite z-score [8]: 1.13

Compound: Cc1ccc([C@H]2C(C(=O)O)=C[C@@H](C)N2S(=O)(=O)c2ccc(C)cc2)cc1
- composite z-score (Albumin (Bos taurus)): 0.892
- composite Z-score [1]: 0.24 (inactive)
- composite z-score [2]: -0.0918
- composite z-score [3]: 0.069
- composite z-score [4]: 0.866
- composite z-score [5]: 2.6
- composite z-score [6]: 0.166
- composite z-score (Sam68 (KHDRBS1)): 0.821
- composite z-score [7]: -1.55
- composite z-score [8]: -0.72

Compound: CCCN1C(=O)[C@@]2(CCC(=O)OC(C)(C)C)N=C(c3ccc(OCCCO)cc3)O[C@H]2c2ccccc21
- composite z-score (Albumin (Bos taurus)): 0.556
- composite Z-score [1]: 0.548 (inactive)
- composite z-score [2]: 0.0225
- composite z-score [3]: -0.0633
- composite z-score [4]: 0.376
- composite z-score [5]: 1.69
- composite z-score [6]: 0.0436
- composite z-score (Sam68 (KHDRBS1)): 1.31
- composite z-score [7]: 0.345
- composite z-score [8]: 0.958

Compound: [N-]=[N+]=NCc1ccccc1[C@H]1OC(c2ccc(OCCCO)cc2)=N[C@@]1(CCS(=O)(=O)c1ccccc1)C(=O)N1CCOCC1
- composite z-score (Albumin (Bos taurus)): 1.05
- composite Z-score [1]: 1.09 (inactive)
- composite z-score [2]: 0.515
- composite z-score [3]: 0.268
- composite z-score [4]: 0.819
- composite z-score [5]: 3.05
- composite z-score [6]: 0.362
- composite z-score (Sam68 (KHDRBS1)): 1.3
- composite z-score [7]: -0.584
- composite z-score [8]: 1.11

Compound: Cc1ccc(S[C@]2(C(=O)NCC(C)C)CC(=O)N(Cc3ccccc3Cl)[C@@H]2c2ccc(CO)cc2)cc1
- composite z-score (Albumin (Bos taurus)): -0.968
- composite Z-score [1]: -0.12 (inactive)
- composite z-score [2]: -0.312
- composite z-score [3]: -0.162
- composite z-score [4]: 0.738
- composite z-score [5]: 0.678
- composite z-score [6]: -0.0092
- composite z-score (Sam68 (KHDRBS1)): -0.897
- composite z-score [7]: -0.796
- composite z-score [8]: -1.88

Compound: COCCOC(=O)N1C(=O)[C@@]2(c3cc(C#CC4=CCCCC4)ccc31)[C@H](C(=O)N1CCc3cc(OC)c(OC)cc3C1)[C@H]1C(=O)O[C@H](c3ccccc3)[C@H](c3ccccc3)N1[C@@H]2c1ccccc1OCCO
- composite z-score (Albumin (Bos taurus)): -0.092
- composite Z-score [1]: -0.243 (inactive)
- composite z-score [2]: -0.068
- composite z-score [3]: -0.118
- composite z-score [4]: -0.0205
- composite z-score [5]: -0.0785
- composite z-score [6]: 0.498
- composite z-score (Sam68 (KHDRBS1)): 0.6
- composite z-score [7]: 1.03
- composite z-score [8]: 1.07

Compound: CC(=CC1CCCCC1)[C@@H](NC(=O)c1ccc(C(F)(F)F)cc1)c1ccc(-c2ccccc2)cc1
- composite z-score (Albumin (Bos taurus)): 0.938
- composite Z-score [1]: -0.193 (inactive)
- composite z-score [2]: -0.0311
- composite z-score [3]: 0.0181
- composite z-score [4]: -0.0824
- composite z-score [5]: -0.261
- composite z-score [6]: -0.223
- composite z-score (Sam68 (KHDRBS1)): -0.946
- composite z-score [7]: -0.371
- composite z-score [8]: -0.0536

Compound: COc1ccc(C(=O)Nc2cccc(CN3C(=O)[C@@]4(O[C@@H](CCn5cc(CCO)nn5)[C@H]([Si](C)(C)c5ccc(OC)cc5)[C@H]4C)c4ccccc43)c2)cc1
- composite z-score (Albumin (Bos taurus)): -0.194
- composite Z-score [1]: 1.4 (inactive)
- composite z-score [2]: 0.149
- composite z-score [3]: -0.084
- composite z-score [4]: 0.411
- composite z-score [5]: 0.733
- composite z-score [6]: -0.046
- composite z-score (Sam68 (KHDRBS1)): 1.3
- composite z-score [7]: 1.05
- composite z-score [8]: 1.08

Compound: COCCOC(=O)N1C(=O)[C@@]2(c3ccccc31)[C@H](C(=O)Nc1nc3ccccc3s1)[C@H]1C(=O)O[C@H](c3ccccc3)[C@H](c3ccccc3)N1[C@@H]2c1ccc(OCCO)cc1
- composite z-score (Albumin (Bos taurus)): 0.735
- composite Z-score [1]: -0.533 (inactive)
- composite z-score [2]: 0.127
- composite z-score [3]: -0.169
- composite z-score [4]: 0.287
- composite z-score [5]: 2.33
- composite z-score [6]: 1.39
- composite z-score (Sam68 (KHDRBS1)): 1.29
- composite z-score [7]: 0.594
- composite z-score [8]: 1.16

Compound: CCOC(=O)C[C@H]1[C@H](OC(=O)c2ccc(C(=O)c3ccccc3)cc2)[C@@H](NC(=O)C2CCCCC2)c2cc(OCCCO)ccc2N1C(=O)c1ccccc1
- composite z-score (Albumin (Bos taurus)): 0.473
- composite Z-score [1]: 0.599 (inactive)
- composite z-score [2]: 0.369
- composite z-score [3]: -0.132
- composite z-score [4]: 0.159
- composite z-score [5]: 1.54
- composite z-score [6]: 0.297
- composite z-score (Sam68 (KHDRBS1)): 1.31
- composite z-score [7]: -0.047
- composite z-score [8]: 0.799

Compound: O=C1C2C=CC(C(O)c3ccc(F)cc3)N(Nc3ccccc3)C2C(=O)N1c1ccccc1 (stereo not given)
- composite z-score (Albumin (Bos taurus)): 0.843
- composite Z-score [1]: 0.121 (inactive)
- composite z-score [2]: 0.189
- composite z-score [3]: 0.0449
- composite z-score [4]: 0.734
- composite z-score [5]: 2.88
- composite z-score [6]: -0.364
- composite z-score (Sam68 (KHDRBS1)): 0.654
- composite z-score [7]: -0.527
- composite z-score [8]: -0.398

Compound: C[C@]1(C(=O)NCc2ccccc2)c2ccccc2C(=O)N(Cc2cc(F)cc(C(F)(F)F)c2)[C@H]1c1ccc(CO)cc1
- composite z-score (Albumin (Bos taurus)): -0.35
- composite Z-score [1]: -0.146 (inactive)
- composite z-score [2]: -0.177
- composite z-score [3]: -0.0971
- composite z-score [4]: 0.699
- composite z-score [5]: 0.157
- composite z-score [6]: 0.325
- composite z-score (Sam68 (KHDRBS1)): -0.763
- composite z-score [7]: -0.786
- composite z-score [8]: -0.871

Compound: Cc1cc(C)c(C(O)C2C=CC3C(=O)N(C)C(=O)C3N2Nc2ccccc2)c(C)c1 (stereo not given)
- composite z-score (Albumin (Bos taurus)): 0.72
- composite Z-score [1]: 2.43 (inactive)
- composite z-score [2]: 1.35
- composite z-score [3]: 0.818
- composite z-score [4]: 0.784
- composite z-score [5]: 1.2
- composite z-score [6]: 0.781
- composite z-score (Sam68 (KHDRBS1)): 0.485
- composite z-score [7]: 0.452
- composite z-score [8]: 0.143

Compound: O=C1OCCC=C[C@H]2OC34C=CCN(c5ccc6ccccc6c5)C(=O)[C@H]3N(CCCCCO)C(=O)[C@@H]4C12 (stereo not given in full)
- composite z-score (Albumin (Bos taurus)): 0.388
- composite Z-score [1]: 1.1 (inactive)
- composite z-score [2]: -0.0647
- composite z-score [3]: -0.0443
- composite z-score [4]: 0.897
- composite z-score [5]: 2.11
- composite z-score [6]: 0.859
- composite z-score (Sam68 (KHDRBS1)): -0.222
- composite z-score [7]: 0.254
- composite z-score [8]: -0.119

Compound: C=CCOC(=O)[C@@H]1[C@H]2C(=O)O[C@H](c3ccccc3)[C@H](c3ccccc3)N2[C@H](c2ccc(OCCOC(=O)[C@@H]3C[C@@H]4C(=O)N[C@@H](Cc5ccccc5)C(=O)N4[C@@H]3c3cccc(OCCO)c3)cc2)[C@@]12C(=O)Nc1ccc(I)cc12
- composite z-score (Albumin (Bos taurus)): -0.912
- composite Z-score [1]: -0.292 (inactive)
- composite z-score [2]: -0.0328
- composite z-score [3]: -0.0389
- composite z-score [4]: 0.537
- composite z-score [5]: 1.1
- composite z-score [6]: 0.283
- composite z-score (Sam68 (KHDRBS1)): 1.31
- composite z-score [7]: 1.11
- composite z-score [8]: 0.795
